Compound activity (PubChem BioAssay)
Pf growth 48h: inhibits P. falciparum growth in the first generation, 48 h | Potency, µM (titrated, usually from 28.7 µM), actives largely listed as inhibitors | P. falciparum luciferase growth in erythrocytes, 48 h | 310,000 compounds, 5.9% hits
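Parasite viability was followed by luminescence of a genomically integrated firefly luciferase. Cultures held 0.1% parasitemia at 2% hematocrit (final), incubated under 5% CO2 at 37 C.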
Pf growth 96h: inhibits malaria parasite growth, 96 h; 320,000 compounds, 6.9% hits; Potency, µM (series often up to 28.7 µM), hits mostly inhibitors; P. falciparum luciferase reporter growth, 96 h
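Plates of compound plus infected erythrocytes (2% hematocrit, 0.05% parasitemia final) incubate 96 hours, 37 C, 5% CO2. Detection reagent added; reduced luminescence from the parasites' luciferase reporter flags inhibition.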
NS1 inh: blocks influenza NS1 protein function; Potency, µM (titrated, usually from 46.1 µM); 270,000 compounds, 0.4% hits; calls by dose curve; further: actives are rising curves; nearly all actives have a fitted effect of over 50% in size
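OD600 was taken as the measure of yeast growth restored by compound in an NS1-expressing S. cerevisiae strain. Cells had been washed out of glucose medium and diluted 1:100 into galactose -URA medium, pH 6.0.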
Shiga inhibitor: inhibitors of Shiga toxin in Vero cells; 290,000 compounds, 9.2% hits; inhibition, % at 38.7 µM; AID 2315; Vero cells, Shiga toxin protein synthesis inhibition reporter; in the data active means inhibition mostly above about 28%, no sharp cut-off; inactive means mostly below about 43%
CHX counter: counter-screen hit for Shiga toxin inhibitors, cycloheximide; cell reporter, cycloheximide protein synthesis inhibition counterscreen; max response, %; 300,000 compounds, 12% hits; in the data active means max response mostly above about 13%, no sharp cut-off; inactive means mostly below about 14%; further: read at 38.3 µM for the half of the compounds with a filed dose
A number is an active result; . = inactive; ? = inconclusive; / = no result given; [ ] = another dose, or the depositor's remark. The list is not random: actives were taken first. Their share in the collection is about 21%. Unless noted, the call rests on the fitted dose curve; in most records, active means well fitted inhibition curve with a large enough effect; inconclusive means small, poorly fitted or top-dose-only effect, or another doubt; inactive means no such curve, though single readings can be large or run the other way.

SMILES	Pf growth 48h	Pf growth 96h	NS1 inh	Shiga inhibitor	CHX counter
C=CCO/N=C(/CCC)C1=C(N)CC(C)(C)CC1=O	.	.	.	.	.
CCOC(=O)C1=C(C)N(CC(C)C)C(=O)/C1=C\c1ccc(OCC(=O)Nc2ccccc2)cc1	?	.	.	.	.
O=C(c1ccco1)N(CCC(c1ccccc1)c1ccco1)Cc1ccco1 (stereo not given)	?	?	.	.	.
Cc1ccc2nc(SCC(=O)c3c(N)n(C4CC4)c(=O)[nH]c3=O)[nH]c2c1	.	?	/	/	/
Cc1ccc(S(=O)(=O)NCC(=O)N2CCOCCOCCOCC2)cc1	.	.	.	.	.
CCCCN(Cc1ccccc1)S(=O)(=O)c1ccc2[nH]c(=O)oc2c1	.	.	.	.	.
CC1(C)CC(=O)C=C(Nc2ccc(Cl)cc2)C1	.[0.00184 µM]	?	.	.	.
COc1cccc2c1OC1(CCN(C(C)C)CC1)N1N=C(c3cccnc3)CC21 (stereo not given)	.	.	.	90.3	53.0
CCCNC(=O)c1ccc(C2SCC(=O)N2CCc2ccccc2)cc1 (stereo not given)	.	?	.	.	.
CC(C)(C)c1ccc(C(O)CCCN2CCC(C(O)(c3ccccc3)c3ccccc3)CC2)cc1 (stereo not given)	?	12µM	.	.	.
Cc1cccc(NC(=O)Nc2ccc(Cl)c(Cl)c2)n1	.	.	.	72	27
O=C1CS/C(=N\N=C\c2ccccc2Cl)N1CC1CC1	.	.	.	.	.
Cc1cc(C(=O)OCC(=O)NC2CCCCC2)c(C)o1	/	.	.	.	.
Cc1ccc2c(c1)C(O)(CC(=O)c1ccc(C)s1)C(=O)N2 (stereo not given)	.	.	.	.	.
COc1ccc(-c2cc(-c3nnc(COC(=O)c4ccncc4)o3)c3ccccc3n2)cc1OC	11.7µM	?	/	.	.
Cc1ccc(S(=O)(=O)c2nc(S(C)(=O)=O)sc2N2CCC(O)CC2)cc1	.	9.28µM	.	.	.
NNC(=O)C(=O)Nc1ccc(O)cc1	.	.	.	.	23
Cc1nnc(-c2ccccc2)c(=O)n1/N=C/c1c(O)ccc2ccccc12	?	4.1µM	.	.	.
CCCCCSc1nnc(N)s1	?	.	.	.	.
COc1cc(C(=O)NCC(=O)Nc2c(C)cccc2C)ccc1OCc1ccccc1	?	.	/	/	/
COc1cccc(OCC(=O)NNC(=O)c2ccc3ccccc3c2)c1	.	.	.	.	.
Cc1ccc2cc(CN(Cc3ccco3)C(=O)NCc3ccccc3)c(=O)[nH]c2c1C	.	12µM	.	.	.
CN(C)/C=C(\C#N)c1nc2ccccc2[nH]1	.	?	.	.	.
CCOC(=O)CN(Cc1cc(OC)cc(N(C)C)c1OC)C(=O)C1CC(CO[Si](C)(C)C(C)(C)C)=CN1C(=O)OC(C)(C)C (stereo not given)	/	/	/	.	.
CC(C)[C@@H](C(=O)NC1CCN(Cc2ccccc2)CC1)N1C(=O)N2CCc3c([nH]c4ccccc34)[C@@]2(C)C1=O	?	7.38µM	.	.	.
SMILES	Pf growth 48h	Pf growth 96h	NS1 inh	Shiga inhibitor	CHX counter
COc1ccccc1N(CC(=O)Nc1cccc(C(F)(F)F)c1)S(C)(=O)=O	.	.	.	.	.
CC(=O)c1c(C)[nH]c(C(=O)OCc2ccc([N+](=O)[O-])cc2)c1C	.	.	.	56	15
Cc1nc2sccn2c(=O)c1Br	.	.	.	.	.
O=C(NNc1nc(-c2ccccc2)cs1)c1ccccc1	?	2.33µM	.	.	.
C=CC(=O)N(CCC)C(c1ccccc1)c1ccccc1OC (stereo not given)	13µM	?	/	/	/
Cc1nc(-c2ccc(F)cc2)c(CC(=O)Nc2ccc(C)c(S(=O)(=O)N3CCOCC3)c2)s1	8.28µM	9.28µM	.	.	.
CCOC(=O)c1c(N)sc(C(N)=O)c1C	.	.	.	.	.
Cc1cc(C)nc(Sc2ccc([N+](=O)[O-])cc2[N+](=O)[O-])n1	5.9µM	.	.	.	.
COc1ccc(OC)c(S(=O)(=O)ON2C(=O)c3ccccc3C2=O)c1	.	2.9µM	.	.	.
FC(F)(F)c1ccc(C2[C@H]3CN(CC4CCCCC4)[C@H](c4ccccc4)C34CC2(c2cccnc2)C4)cc1 (stereo not given in full)	3.3µM	3.3µM	.	.	.
CCn1nc(C)c(/C=N/NC(=O)CSc2ccccn2)c1C	.	.	.	63	32
CN(C)CCSc1nnc2[nH]c3ccccc3c2n1	.	.	.	.	.
COc1ccc(C2=Nn3c(nnc3-c3ccccc3C)SC2)cc1	/	/	/	.	.
c1ccc(COc2ccc(OCCCn3cncn3)cc2)cc1	.	.	.	61	35
COc1ccc(N2CCN(c3ncnc4c3cnn4-c3ccc(C)cc3C)CC2)cc1	?	.	.	.	.
Cc1noc(C)c1C(=O)Nc1nc(C23CC4CC(CC(C4)C2)C3)cs1	11.7µM	.	.	.	.
Nc1ccc(Cc2nc3cc4ccccc4cc3[nH]2)cc1	.	.	.	52	45
CC1(C)N=C(N)N=C(N)N1c1ccccc1	/	0.74µM	.	.	.
Cn1nnnc1SCC(=O)N1CCOCC1	.	?	.	.	.
CN(C)c1cccc2c1C(=O)c1ccccc1C2=O	.	.	.	.	13.3
O=C(CCCSc1nc2ccccc2[nH]1)NCc1ccccc1F	.	.	/	.	.
O=C(CSc1nc2ccccc2c(=O)n1NC(=O)c1ccccc1)c1ccccc1	.	.	.	73.7	40.8
S=C(Nc1ccc(Cl)cc1)NC1CC2CCCC(C1)N2C1CCCC1 (stereo not given)	10µM	12µM	.	.	.
Fc1ccc2c(c1)C(c1ccncc1)=NNC(c1ccc(Br)cc1)=N2	?	?	.	.	.
COc1ccc(N2CCN(C(=O)c3ccc(C(C)(C)C)cc3)CC2)cc1	/	.	.	.	.
SMILES	Pf growth 48h	Pf growth 96h	NS1 inh	Shiga inhibitor	CHX counter
COc1ccccc1C(=O)Nc1ccnn1C1CCN(C(=O)C2CCOC2)CC1 (stereo not given)	.	.	.	.	13
COc1ccc(NC(=O)Nc2cccc(C)n2)c(OC)c1	.	?	.	39	33
Cn1c(SCc2ccccn2)nnc1-c1ccccc1	.	.	.	103.5	36.3
Cc1cc(=O)n(C(NC(=O)c2ccccc2)C(=O)c2ccccc2)cn1 (stereo not given)	.	.	.	.	18.6
COc1ccc(CC(=O)OCC(=O)c2ccc(OC)c(OC)c2)cc1	.	.	/	/	/
CC(=O)Nc1ccc(Oc2ccccc2)cc1	?	?	.	.	.
O=C(NCc1ccc(Cl)cc1)c1ccc(NC(=O)C2CCCO2)cc1 (stereo not given)	.	?	.	.	.
CC(C)(C)N1C(=O)Cc2c1nc(N)c1c(N)nc(N3CCCCC3CO)c(C#N)c21 (stereo not given)	?	5.9µM	?	.	.
